The panel holds about 79,000 compounds, 15% with a hit somewhere; the sample as a whole holds those more often. Calls of active or inactive are those of the source. No stated cut-off is given here; in the data, active means growth inhibition above about 70%; inactive means the rest.
Experiments:
[1] = NCI Yeast Anticancer Drug Screen. Data for the rad50EPP+ strain (AID 151);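 further: 0% = growth of vehicle-treated control cultures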; details: S. cerevisiae rad50 mutant strain, stronger effect = higher value
Outline: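 Compounds were applied to the rad50EPP+ yeast strain, which bears a defined DNA repair alteration, and growth inhibition was determined relative to vehicle-treated cultures.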

[2] = NCI Yeast Anticancer Drug Screen. Data for the mgt1 strain (AID 153); details: S. cerevisiae mgt1 mutant growth inhibition, stronger effect = higher value
Outline: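 Strain: mgt1 yeast, one of a set carrying defined DNA damage repair or cell cycle control alterations. Compound-treated growth compared with vehicle.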

[3] = NCI Yeast Anticancer Drug Screen. Data for the rad50 strain (AID 155);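 further: 0% = growth of vehicle-only cultures of the same strain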; details: S. cerevisiae rad50 strain growth inhibition, stronger effect = higher value
Outline: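 Relative growth inhibition (compound vs vehicle) was measured in yeast with a defined repair-gene alteration.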

[4] = NCI Yeast Anticancer Drug Screen. Data for the mec2-1 strain (AID 157); details: S. cerevisiae mec2-1 strain, stronger effect = higher value
Outline: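 Strain: mec2-1 (DNA repair/cell cycle alteration). Compound exposure, then growth measured; inhibition expressed relative to vehicle.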

[5] = NCI Yeast Anticancer Drug Screen. Data for the rad14 strain (AID 159);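 further: 0% = growth of vehicle-treated control cultures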; details: S. cerevisiae rad14 strain growth inhibition, stronger effect = higher value
Outline: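 Screen for anticancer potential: a yeast strain altered in DNA damage repair is grown with compound, and reduced growth is quantified against vehicle controls.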

[6] = NCI Yeast Anticancer Drug Screen. Data for the sgs1 mgt1 strain (AID 161);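 further: 0% = growth of cultures given vehicle only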; details: S. cerevisiae sgs1 mgt1 strain, stronger effect = higher value
Outline: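 Test agents were incubated with a DNA-repair-mutant yeast strain. Growth was then read and compared against vehicle-treated controls.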

[7] = NCI Yeast Anticancer Drug Screen. Data for the CLN2oe strain (AID 163);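 further: 0% = growth of vehicle-only control cultures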; details: S. cerevisiae CLN2oe strain, stronger effect = higher value
Outline: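 Growth of a genetically modified yeast strain is measured after compound exposure and compared with cultures given vehicle alone.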

[8] = NCI Yeast Anticancer Drug Screen. Data for the cln2 rad14 strain (AID 165);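 further: 0% = growth equal to vehicle treated cultures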; details: S. cerevisiae cln2 rad14 strain, stronger effect = higher value
Outline: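 Compounds are applied to the cln2 rad14 yeast strain, and growth is then compared with that of vehicle-treated cultures to give inhibition.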

[9] = NCI Yeast Anticancer Drug Screen. Data for the bub3 strain (AID 167); details: S. cerevisiae bub3 mutant strain, stronger effect = higher value
Outline: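 Screening used yeast with an engineered genetic alteration affecting cell cycle control. Compound-exposed cultures were compared with vehicle cultures, and reduced growth was taken as inhibition.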

[10] = NCI Yeast Anticancer Drug Screen. Data for the wt2 strain (AID 169);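 further: 0% = growth of vehicle-treated yeast cultures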; details: S. cerevisiae wt2 strain growth inhibition, stronger effect = higher value
Outline: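 This strain belongs to a panel of yeast strains with defined genetic alterations in DNA damage repair or cell cycle control. Compounds are applied, and growth inhibition is measured against vehicle-treated cultures.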

[11] = NCI Yeast Anticancer Drug Screen. Data for the mlh1 strain (AID 171);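 further: 0% = growth of vehicle-treated control cultures of the same strain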; details: S. cerevisiae mlh1 strain growth inhibition, stronger effect = higher value
Outline: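 Growth of the mutant yeast strain after compound exposure, expressed as inhibition relative to vehicle-only controls.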

[12] = NCI Yeast Anticancer Drug Screen. Data for the sgs1 strain (AID 173);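 further: 0% = growth of vehicle-only control cultures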; details: S. cerevisiae sgs1 mutant, stronger effect = higher value
Outline: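 Growth of a yeast strain bearing a defined genetic alteration is measured after compound treatment. Inhibition is expressed relative to vehicle-only controls.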

[13] = NCI Yeast Anticancer Drug Screen. Data for the mlh1 rad18 strain (AID 175); details: S. cerevisiae mlh1 rad18 strain growth inhibition, stronger effect = higher value
Outline: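 Read-out is yeast growth inhibition, calculated against vehicle-only controls. The compound was applied to a strain engineered with DNA damage repair alterations.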

[14] = NCI Yeast Anticancer Drug Screen. Data for the rad18 strain (AID 177); details: S. cerevisiae rad18 mutant growth inhibition, stronger effect = higher value
Outline: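 Growth of the mutant yeast strain after compound exposure, normalised to vehicle-only cultures.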

[15] = NCI Yeast Anticancer Drug Screen. Data for the rad52 strain (AID 147);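 further: 0% = growth of vehicle-treated control cultures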; details: S. cerevisiae rad52 mutant growth inhibition, stronger effect = higher value
Outline: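 Compounds are applied to a genetically defined yeast strain lacking normal DNA damage repair, and inhibition of growth is expressed relative to cultures given vehicle only.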

[16] = at 5.0 µM (retest, dose inferred, filed as 0.5)
[17] = at 50.0 µM (retest, dose inferred, filed as 5.0)

Measured: growth inhibition

CC(C)(N=Nc1ccc(Cl)cc1)[N+](=O)[O-]
active: [1]; at 33.0 µM 90% | [1]; at 100.0 µM 96% | [2]; at 11.0 µM 79% | [2]; at 33.0 µM 98% | [2]; at 100.0 µM 99% | [3]; at 11.0 µM 93% | [3]; at 33.0 µM 98% | [3]; [17] 98% | [3]; at 50.0 µM 99% | [3]; at 100.0 µM 98% | [4]; at 33.0 µM 98% | [4]; [17] 99% | [4]; at 50.0 µM 98.9% | [4]; at 100.0 µM 98% | [5]; at 11.0 µM 76% | [5]; at 33.0 µM 97% | [5]; at 100.0 µM 97% | [6]; [17] 98% | [6]; at 50.0 µM 98.7% | [7]; at 11.0 µM 83% | [7]; at 33.0 µM 97% | [7]; at 100.0 µM 98% | [8]; [17] 98% | [8]; at 50.0 µM 98.5% | [9]; at 11.0 µM 82% | [9]; at 33.0 µM 97% | [9]; [17] 99% | [9]; at 50.0 µM 99% | [9]; at 100.0 µM 98% | [10]; at 11.0 µM 88% | [10]; at 33.0 µM 98% | [10]; at 100.0 µM 98% | [11]; at 11.0 µM 77% | [11]; at 33.0 µM 98% | [11]; at 100.0 µM 99% | [12]; at 11.0 µM 95% | [12]; at 33.0 µM 98% | [12]; at 100.0 µM 98% | [13]; [17] 98% | [13]; at 50.0 µM 98.7% | [14]; at 11.0 µM 94% | [14]; at 33.0 µM 98% | [14]; at 100.0 µM 96%
inactive: [1]; at 1.2 µM 13% | [1]; at 3.7 µM 17% | [1]; at 11.0 µM 60% | [2]; at 1.2 µM 12% | [2]; at 3.7 µM 22% | [3]; at 1.2 µM 15% | [3]; at 3.7 µM 35% | [3]; [16] 47% | [4]; at 1.2 µM -1% | [4]; at 3.7 µM 9% | [4]; [16] 28% | [4]; at 11.0 µM 64% | [5]; at 1.2 µM 16% | [5]; at 3.7 µM 21% | [6]; [16] 35% | [7]; at 1.2 µM 14% | [7]; at 3.7 µM 19% | [8]; [16] -1% | [9]; at 1.2 µM 19% | [9]; at 3.7 µM 18% | [9]; [16] 27% | [10]; at 1.2 µM 12% | [10]; at 3.7 µM 15% | [11]; at 1.2 µM 3% | [11]; at 3.7 µM 11% | [12]; at 1.2 µM 11% | [12]; at 3.7 µM 19% | [13]; [16] 47% | [14]; at 1.2 µM 15% | [14]; at 3.7 µM 23%

O=S(=O)(c1cccc(C(F)(F)F)c1)N1c2ccccc2-n2cccc2C1c1cccnc1 (stereo unspecified)
inactive: [15]; at 1.2 µM -23% | [15]; at 3.7 µM 7% | [1]; at 1.2 µM -73% | [1]; at 3.7 µM -45% | [1]; at 11.0 µM -54% | [1]; at 33.0 µM -57% | [1]; at 100.0 µM -46% | [2]; at 1.2 µM -43% | [2]; at 3.7 µM -16% | [3]; at 1.2 µM -15% | [3]; at 3.7 µM 5% | [3]; [16] 27% | [4]; at 1.2 µM -59% | [4]; at 3.7 µM -32% | [4]; [16] 31% | [4]; at 11.0 µM 56% | [6]; [16] 18% | [7]; at 1.2 µM -16% | [7]; at 3.7 µM -19% | [8]; [16] 22% | [9]; at 1.2 µM -27% | [9]; at 3.7 µM 1% | [9]; [16] 25% | [9]; at 11.0 µM 62% | [10]; at 1.2 µM -23% | [10]; at 3.7 µM -41% | [10]; at 11.0 µM 60% | [11]; at 1.2 µM -43% | [11]; at 3.7 µM -15% | [12]; at 1.2 µM -40% | [12]; at 3.7 µM -21% | [13]; [16] 34% | [14]; at 1.2 µM -7% | [14]; at 3.7 µM 7%
active: [15]; at 11.0 µM 87% | [15]; at 33.0 µM 95% | [15]; at 100.0 µM 91% | [2]; at 11.0 µM 78% | [2]; at 33.0 µM 94% | [2]; at 100.0 µM 92% | [3]; at 11.0 µM 85% | [3]; at 33.0 µM 92% | [3]; [17] 96% | [3]; at 50.0 µM 90.5% | [3]; at 100.0 µM 87% | [4]; at 33.0 µM 92% | [4]; [17] 97% | [4]; at 50.0 µM 94.8% | [4]; at 100.0 µM 89% | [6]; [17] 98% | [6]; at 50.0 µM 96.8% | [7]; at 11.0 µM 74% | [7]; at 33.0 µM 94% | [7]; at 100.0 µM 90% | [8]; [17] 96% | [8]; at 50.0 µM 93.9% | [9]; at 33.0 µM 94% | [9]; [17] 96% | [9]; at 50.0 µM 94.7% | [9]; at 100.0 µM 90% | [10]; at 33.0 µM 93% | [10]; at 100.0 µM 91% | [11]; at 11.0 µM 70% | [11]; at 33.0 µM 93% | [11]; at 100.0 µM 88% | [12]; at 11.0 µM 73% | [12]; at 33.0 µM 92% | [12]; at 100.0 µM 89% | [13]; [17] 96% | [13]; at 50.0 µM 95.5% | [14]; at 11.0 µM 85% | [14]; at 33.0 µM 93% | [14]; at 100.0 µM 89%

Source: PubChem BioAssay (NCI)
